Measurements reported in PubChem BioAssay (NCI).
This is part of a sample that, as a whole, favours compounds with a hit. Of some 83,000 tested, about 20% had one in any assay.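 In brief: 96-well plates, 48 h treatment, single concentration, percent growth endpoint.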 Unmarked numbers belong to inactive results. The source made the active and inactive calls. Rule for the calls: active = growth percent below 10; inactive = the rest.

What was measured:
Test in all cases: NCI-60 one-dose screen, 48 h (100 = growth as untreated, 0 = no growth, -100 = all killed)
Details in all cases: 10 µM unless noted
DU-145 prostate = tested on: DU-145 prostate
K-562 leukemia = tested on: K-562 leukemia
MALME-3M melanoma = tested on: MALME-3M melanoma
MDA-MB-231 breast = tested on: MDA-MB-231 breast
RXF 393 renal = tested on: RXF 393 renal
SF-268 CNS = tested on: SF-268 CNS
SF-295 CNS = tested on: SF-295 CNS
SF-539 CNS = tested on: SF-539 CNS
UACC-257 melanoma = tested on: UACC-257 melanoma
M14 melanoma = tested on: M14 melanoma

| Compound | growth (DU-145 prostate) | growth (K-562 leukemia) | growth (MALME-3M melanoma) | growth (MDA-MB-231 breast) | growth (RXF 393 renal) | growth (SF-268 CNS) | growth (SF-295 CNS) | growth (SF-539 CNS) | growth (UACC-257 melanoma) | growth (M14 melanoma) |
| --- | --- | --- | --- | --- | --- | --- | --- | --- | --- | --- |
| C=C(CN1CC=CCC1)[C@@H]1CC[C@]2(COC(C)=O)CC[C@]3(C)[C@H](CC[C@@H]4[C@@]5(C)CC[C@H](O)C(C)(C)[C@@H]5CC[C@]43C)[C@@H]12 | 102% | 91.7% | 113% | 112% | 109% | 106% | 105% | 96.8% | 99.4% | 97.4% |
| COc1ccc(C/C(C)=C(/c2ccc(OCCN3CCCC3)cc2)c2ccc(OC(=O)NCc3ccccc3)cc2)cc1 | 95% | 1.16% (active) | 83.6% | 101% | 76.8% | 86.5% | 95.2% | 82.5% | 107% | -20.8% (active) |
| COc1ccc(-c2nn3c(-c4cc(F)c(Cl)cc4Cl)nnc3s2)cc1 | 77.3% | 16.1% | 41.4% | 55.2% | 61.4% | 60.3% | 13.1% | 47% | 72.6% | 15.5% |
| O=C(Nc1ccc2ncsc2c1)c1csc(Nc2ccc3[nH]ncc3c2)n1 | 35.5% | 28.1% | 57.1% | 62.9% | 13.9% | 55.8% | 25.5% | 22.9% | 63.8% | 25.2% |
| COc1cc(Cl)cc(-c2nn(C(=O)NS(=O)(=O)c3ccc(Cl)cc3)cc2-c2ccncc2)c1 | 83.8% | 82.2% | 78.1% | 56.8% | 71.2% | 67.5% | 90.6% | 39.6% | 113% | 72.7% |
| CCOC(=O)C(=Cc1ccc(C#N)cc1)C(=O)OCC | 43.8% | 3.59% (active) | -10.9% (active) | 16.3% | -62.5% (active) | 28.1% | 95.3% | -49.9% (active) | 14.6% | 27% |
| O=C(c1ccc(Nc2nccc(NCCCNc3ccnc4cc(Cl)ccc34)n2)cc1)N1CCCCC1 | 39.1% | 18.8% | 17.2% | 36.2% | 61% | 36.5% | 37.2% | 35.5% | 36.7% | 35% |
| C=C[C@]1(C)C=C2CC[C@@H]3C(C)(C)C(=O)CC[C@@]3(C)[C@@H]2CC1 | 108% | 95.3% | 1.04% (active) | 111% | 127% | 97.6% | 101% | 103% | 106% | 103% |
| CN1Cn2c(ccc2C(F)(F)F)C(=O)CS1(=O)=O | 114% | 110% | 90.2% | 106% | 135% | 108% | 103% | 94.3% | 102% | 104% |
| CN(C)C1CCN(C(=O)c2ccc(NC(=O)Nc3ccc(-c4nc(N5CCOCC5)c5cccn5n4)cc3)cc2)CC1 | 0.561% (active) | 18.9% | -32.6% (active) | 0.146% (active) | -30.4% (active) | 2.29% (active) | -37.1% (active) | -39.6% (active) | -18.3% (active) | -0.109% (active) |
| COc1cc(N=Nc2ccc(O)c3ncccc23)c2ncccc2c1 | 31% | 10.9% | 35.5% | 37.3% | 52.5% | 18.3% | 67.8% | 10.1% | 74.4% | 25.9% |
| CCOC(=O)c1cnn(-c2ccc(S(N)(=O)=O)cc2)c1N | 132% | 87.7% | 104% | 111% | 95.9% | 161% | 110% | 101% | 96.1% | 98.9% |
